Screening data from PubChem BioAssay.
PABP polyA inh: PABP-poly(A) binding inhibition | calls only at 35 µM | P11940 | 1% of 290,000 active | PABP-poly(A) RNA binding, fluorescence polarization;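 also: calls also rest on retests at 20 µM and on dose response follow-up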
Target sequence (P11940 whole entry, looked up): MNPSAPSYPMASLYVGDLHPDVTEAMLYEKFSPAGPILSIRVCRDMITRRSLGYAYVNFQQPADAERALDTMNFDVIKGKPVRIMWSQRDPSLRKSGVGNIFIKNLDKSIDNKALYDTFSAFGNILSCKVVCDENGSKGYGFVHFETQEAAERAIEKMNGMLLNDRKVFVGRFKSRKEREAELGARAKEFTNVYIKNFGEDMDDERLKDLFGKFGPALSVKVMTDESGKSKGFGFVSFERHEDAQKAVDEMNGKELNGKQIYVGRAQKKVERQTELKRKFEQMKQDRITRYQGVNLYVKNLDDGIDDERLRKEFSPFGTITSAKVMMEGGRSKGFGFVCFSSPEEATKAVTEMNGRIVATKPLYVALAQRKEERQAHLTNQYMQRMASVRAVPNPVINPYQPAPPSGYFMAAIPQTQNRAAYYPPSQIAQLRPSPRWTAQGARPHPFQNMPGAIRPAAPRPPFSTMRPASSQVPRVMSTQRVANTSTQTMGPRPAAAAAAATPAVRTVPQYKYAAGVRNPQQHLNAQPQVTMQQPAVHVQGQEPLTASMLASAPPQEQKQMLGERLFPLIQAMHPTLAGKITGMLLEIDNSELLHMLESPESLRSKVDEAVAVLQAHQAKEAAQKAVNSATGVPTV
eIF4H inh: inhibitors of RNA binding by human eIF4H; eIF4H fluorescence polarization binding assay; Q15056; 0.94% of 290,000 active; inhibition, % at 35 µM;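 also: calls also rest on retests at 20 µM and on dose response follow-up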
eIF4E 4G PPI: blocks eIF4E binding to eIF4G; inhibition, % at 21.7 µM; P63073+Q04637; 0.37% of 220,000 active; TR-FRET eIF4E-eIF4GI(517-606) binding, 2 h;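 active = inhibition above about 30%, limit read from the data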;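 also: 0% = full FRET control wells and 100% = background wells lacking eIF4GI fragment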
PERK inh: blocks human PERK kinase. Q9NZJ5. CHO PERK-DD fusion, SEAP luminescence translation reporter. inhibition, % at 5.6 µM. 0.17% of 220,000 active;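 active = inhibition above the mean inhibition of all tested compounds plus 3 SD, set separately per screening campaign, cut at about 2.9% in these data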;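 also: PERK kinase domain activated by AP20187 dimerizer at 100 nM; 0% = DMSO with dimerizer and 100% = rapamycin at 8.4 µM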
PABP1 MLLE inh: blocks PAM2 peptide binding to the PABP1 MLLE domain. P11940. GST-MLLE / FITC-PAM2 fluorescence polarization. inhibition, % at 20 µM. 0.36% of 360,000 active. AID 588489; in the data active = inhibition above about 35%, passing the limit was not always enough;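 also: plate controls were DMSO wells with GST-MLLE for no effect and wells lacking GST-MLLE protein for full effect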
An asterisk follows results filed as active; i = inactive; ? = inconclusive; . = not tested or not shown; + = active, no number; [ ] = dose if it differs, or a comment. Rows were chosen to be rich in hits. Some 1.6% of all compounds tested hit in one or more screens of this group. Unless noted, no rule for the calls is given here.

SMILES	PABP polyA inh	eIF4H inh	eIF4E 4G PPI	PERK inh	PABP1 MLLE inh
CCN1C(=O)/C(=C2\SC(=S)N(NC(=O)c3ccccc3O)C2=O)c2ccccc21	i	-15	1	0	39*
COC(=O)c1ccc2c(=O)[nH]c(COC(=O)c3c(-c4ccccc4Cl)noc3C)nc2c1	.	.	.	.	-17
O=C(NC(=S)Nc1ccccc1N1CCCCC1)c1ccco1	i	2	-1	1	43*
CC(=O)Nc1cc(-c2nn(C)c(=O)c3ccccc23)ccc1N1CCOCC1	+	?	-1	-3	-7
Nc1nc(N)c2c(ccc3c2ccn3Cc2cccc([N+](=O)[O-])c2)n1	.	.	.	.	2
COc1cc2c(cc1NC(=O)Nc1ccc(F)cc1)oc1ccccc12	+	92*	1	1	1
CCOC(=O)/C(=C/Nc1ccc(F)c(F)c1)[N+](=O)[O-]	i	1	-5	0	5
COC(=O)c1ccc(Cn2cc(Cl)cn2)o1	i	1	-1	0	-20
CS(=O)(=O)c1ccc(C(=O)NCC(c2ccco2)N2CCCCC2)cc1 (centres undefined)	i	83*	-3	0	0
CNC(=O)COC(=O)c1cc(-c2ccco2)nc2ccccc12	+	74*	38*	0	-5
O=C(NCc1cccnc1)C1Cc2c(-c3ccc(Cl)cc3)ccnc2O1 (centres undefined)	.	.	.	.	-8
CCOC(=O)c1ccc(NC(=O)CC2Sc3ncnn3C2=O)cc1 (centres undefined)	i	-2	3	0	42*
COc1ccc(C(=O)Nc2ccnn2C2CCN(C(=O)C3CCOC3)CC2)cc1 (centres undefined)	i	-10	.	.	-3
O=C1/C(=C\c2ccc(O)cc2)SC(=S)N1/N=C/c1ccc(O)cc1	+	83*	0	2	-142
Cc1ccc(S(=O)(=O)N2CCCCC2)cc1NC(=S)NC(=O)c1ccco1	i	-12	5	-2	40*
COc1ccc(NC(=O)N(C)C[C@H]2OCCCC[C@@H](C)Oc3ccc(NC(=O)c4ccccc4)cc3C(=O)N([C@H](C)CO)C[C@@H]2C)cc1	.	.	.	.	-46
Cc1c(OCC(=O)NCC2CCC(C(=O)NCCCO)CC2)ccc2c(-c3ccccc3)cc(=O)oc12 (centres undefined)	i	4	.	.	-4
Cn1c(=O)oc2cc(S(=O)(=O)N3CCN(c4ccc(F)cc4)CC3)ccc21	i	28	0	0	-6
O=C(c1ccc2nc(-c3ccco3)c(-c3ccco3)nc2c1)N1CCN(c2ncccn2)CC1	+	85*	9	0	24
COc1ccccc1NC(=O)Nc1nc(CC(=O)N2CCN(c3ccccc3F)CC2)cs1	.	.	.	.	-9
NS(=O)(=O)c1ccc(NC(=S)NC(=O)/C=C/c2ccco2)cc1	i	85*	4	2	4
Cc1cc2cc(CNC(=O)c3cc4ccccc4o3)ccc2n1C	i	21	-8	-1	.
CC1CCCN(c2nc3ccccc3nc2C(C#N)S(=O)(=O)c2ccccc2)C1 (centres undefined)	?	?	6	1	61
CCC(=O)/C=C1/Sc2ccc(OC)cc2N1CC	i	7	-2	0	31
CC(C)c1nc(SCC(=O)c2ccc(F)cc2)c2ccccc2n1	i	-4	6	1	37*
SMILES	PABP polyA inh	eIF4H inh	eIF4E 4G PPI	PERK inh	PABP1 MLLE inh
CC(=O)c1cccc(NC(=O)C2(C)Cc3c(-c4cccc(C(F)(F)F)c4)ccnc3O2)c1 (centres undefined)	.	.	.	.	19
c1ccc(-c2ccc(-c3nccc4ccccc34)[nH]2)cc1	+	62*	1	-2	.
CCCn1c(N)c(N(CCOC)C(=O)c2cc(-c3ccco3)nc3ccccc23)c(=O)[nH]c1=O	i	59*	.	.	18
CC(=O)c1c(N2CCN(c3ccccn3)CC2)nc(=S)n(-c2ccccc2)c1C	+	?	0	0	16
Cc1c(NC(=S)NC(=O)C(C)(C)C)cccc1[N+](=O)[O-]	+	+	0	0	34
O=C(c1ccc(Cl)cc1)C1CCN(C(=O)NC2CCCCC2)CC1	i	-6	4	0	-8
CCNC(=O)COC(=O)c1cc(-c2ccc(OC)cc2)nc2ccccc12	i	-5	3	0	-12
C/C(=N\NC(=O)CCC(=O)Nc1ccccc1)c1cccs1	i	1.1*	-1	2	4
O=[N+]([O-])c1cccc(C(=S)N2CCN(c3ccc(F)cc3)CC2)c1	i	3	-5	0	76*
C=CCNC(=O)c1onc(CSc2ccc(Cl)cc2)c1C(=O)O	i	-4	-4	2	3
CCCc1nc2ccccc2c(=O)n1N	i	-5	5	3.6*	-7
COC(=O)c1cc(O)cc(OC)c1Oc1cc(C)cc(O)c1C(=O)O	+	90*	-11	.	-4
O=S(=O)(Nc1cc(Sc2cccc3cccnc23)c(O)c2ccccc12)c1ccccc1	+	75*	1	0	.
O=C(Nc1cc(S(=O)(=O)Nc2ccc(Cl)cc2)ccc1N1CCCCC1)c1ccc(F)cc1Cl	i	8	3	-1	43*
CN(C)CCn1c(=O)n(Cc2ccco2)c(=O)c2c3c(sc21)CCCCC3	i	-7	-4	-1	5
Cc1cc(C)n2nc(S(=O)(=O)NC(C)(C)C)nc2n1	i	-4	-2	2	-5
N#CC1=C(N)C2=CCCC[C@H]2[C@H](c2ccc(Br)cc2)C1(C#N)C#N	i	51	2	0	15
O=C(COC(=O)/C=C/c1ccc(Cl)cc1Cl)NCc1ccco1	i	6	2	0	0
COc1cccc(-n2sc3c(c2=S)-c2cc(OC)ccc2NC3(C)C)c1	i	-14	1	-1	-9
CCOC(=O)COc1ccc2c(C#N)c3ccccn3c2c1	i	83	2	1	43*
O=C(NC(=S)Nc1cccnc1)c1cccc(Cl)c1	.	.	.	.	43*
Cc1ccccc1N=C(N)Nc1ccccc1C	.	.	.	.	58*
O=C1NC(=O)/C(=C/c2ccc(-c3cc(C(=O)O)ccc3Cl)o2)S1	+	92*	.	.	-3
Cc1cc(SC#N)cc(C)c1NC(=O)CCl	i	8	-5	1	28
O=[N+]([O-])c1ccc(C=CC=Cc2ccccc2)cc1	.	.	.	.	-78
SMILES	PABP polyA inh	eIF4H inh	eIF4E 4G PPI	PERK inh	PABP1 MLLE inh
CCOc1ccc(NC(=S)NC(=O)/C=C/c2ccc(C)cc2)c([N+](=O)[O-])c1	i	-5	-30	0	2
O=[N+]([O-])c1cc(/C=N\Nc2nccs2)ccc1O	+	93*	49*[fluorescence artefact?]	0	.
CCCCOC(=O)C1C2C=C[C@]3(CN(CCCOC)C(=O)[C@H]13)O2 (some centres undefined)	i	5	-20	3.4*	-12
COc1ccc(NC(=O)NC2(C(=O)N3CCN(C)CC3)CCCCC2)cc1	i	1	.	.	3
CCOc1ccc(N(CC(=O)N2CCCC2)S(=O)(=O)c2ccc(Cl)cc2)cc1	i	4	.	.	4
CCCC1(CCC)NC(=O)N(CC(=O)Nc2ccc(Cl)c(S(=O)(=O)N3CCOCC3)c2)C1=O	.	.	.	.	-15
